Bioassay records: PubChem, Broad Institute
LGR2 inh: inhibitors of bursicon-induced Drosophila LGR2 receptor cAMP signaling | HEK293 LGR2, CRE-luciferase, bursicon-stimulated, 4 h | inhibition, % at 9.99 µM | 380,000 tested, 0.35% active | AID 720647;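 active means drop in luminescence signal, shown as inhibition above about 50% in the replicate tests, limit read from the data, passing the limit was not always enough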;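 further: agonist challenge used bursicon conditioned medium at about half maximal strength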
LMP1 NFkB inh: Epstein-Barr LMP1 NF-kappaB reporter inhibition. 350,000 tested, 0.69% active. inhibition, % at 12.5 µM. LMP1-induced NF-kappaB luciferase reporter cells, luminescence. AID 504558; in the data active means inhibition above about 41%;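 further: 0% = neutral control wells and 100% = reference inhibitor control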
Shn3 inh set2: Schnurri-3 reporter inhibition in Clone20 osteoblasts; inhibition, % at 12.5 µM; 360,000 tested, 0.52% active; Clone20 osteoblast Shn3 3'UTR firefly luciferase, 24 h;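 active means mean inhibition of at least 75% with every replicate also reaching 75%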;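 further: 0% = median of neutral control wells and 100% = pilot-screen positive control compound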
PAX8 reporter: lowers PAX8-driven luciferase in RMG-I cells. RMG-I TPO-luciferase reporter, SteadyGlo, 24 h. inhibition, % at 12.6 µM. 360,000 tested, 1.2% active. AID 652154;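 active means mean replicate inhibition at least 60% with every replicate also reaching 60%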;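 further: luciferase light reporting Pax8 driven TPO promoter activity; plate controls were median of neutral control wells for no effect and mitoxantrone controls for full effect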
TRPM1 prom inh: inhibitors of MITF-driven TRPM1 promoter in melanoma cells | 330,000 tested, 0.83% active | AID 488899 | inhibition, % at 12.5 µM | SK-MEL-5 TRPM1 promoter luciferase, 24 h;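 active means mean inhibition across replicates of 60% or more, whatever share of single replicates reaches that level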
EWS-Fli inh: blocks EWS/Fli oncoprotein-driven transcription; A673 NR0B1-luciferase reporter, viability-normalised; inhibition, % at 12.6 µM; 350,000 tested, 0.67% active; AID 651661;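 active means mean inhibition of at least 50% after viability correction, with every replicate also passing that limit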;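 further: firefly luciferase signal divided by Alamar Blue viability fluorescence both relative to DMSO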
Active calls of the source: *; u = inconclusive; x = no result given; ! = repeats disagree. Hits are enriched below; roughly 2.2% of the tested compounds scored in any of these assays.

SMILES	LGR2 inh	LMP1 NFkB inh	Shn3 inh set2	PAX8 reporter	TRPM1 prom inh	EWS-Fli inh
COc1cccc(CN(C)C(=O)C(CCSC)NS(=O)(=O)c2ccc3c(c2)OCCO3)c1OC (configuration not stated)	12	7	21	70*	-6	0
O=C(C[C@H]1C[C@H]2c3cc(NS(=O)(=O)c4ccc(F)cc4)ccc3O[C@H]2[C@H](CO)O1)NCc1ccccc1	-5	x	x	30	x	-3
CO[C@@H]1CN(C)C(=O)c2cc(NC(=O)C3CCOCC3)ccc2OC[C@H](C)N(C(C)=O)C[C@@H]1C	-10	x	x	8	x	-1
O=C(Nc1cccc(F)c1)N1CCCCN2[C@H](CO)[C@@H](c3ccc(-c4ccccc4F)cc3)[C@H]2C1	-1	x	x	94*	x	32
COc1ccc(S(=O)(=O)Nc2ccc3c(c2)C(=O)N(C)C[C@H](OC)[C@@H](C)CN[C@@H](C)CO3)cc1	15	x	x	-9	x	0
O=C(O)c1ccc(S(=O)(=O)/N=C2\C=C(Nc3ccccc3F)C(=O)c3ccccc32)cc1	101*	-14	u	14	46	u
COCC#Cc1cnc2c(c1)C(=O)N([C@@H](C)CO)C[C@@H](C)[C@@H](CN(C)C(=O)Nc1cc(F)ccc1F)O2	-7	x	x	-7	x	-10
C[C@H]1CCCCO[C@H](CN(C)S(=O)(=O)c2ccccc2)[C@@H](C)CN([C@@H](C)CO)C(=O)c2cc(NS(=O)(=O)c3ccc(Cl)cc3)ccc2O1	6	x	x	100*	x	13
Oc1cc(NCc2ccc(F)cc2)cc2cccnc12	-4	12	52	73*	56	-5
Cc1cccc(C(=O)n2c(=S)nc3cc(C)ccn32)c1	80*	33	16	-3	7	26
C[C@H](CO)N1C[C@H](C)[C@H](CN(C)C(=O)Nc2ccc(C(F)(F)F)cc2)OCCCC[C@H](C)Oc2ccc(NC(=O)Nc3ccccc3)cc2C1=O	-1	x	x	17	x	-17
O=C(c1ccccc1F)N1CC[C@@H]2[C@@H](CO)Nc3ccc(C#Cc4ccccc4)cc3[C@@H]21	-1	x	x	-5	x	-1
CCOC(=O)c1c2c(n(C)c1C)C(=O)C(=O)c1ccc(Br)cc1-2	x	77*	94*	x	87*	x
O=C(C[C@H]1CC[C@@H]2[C@H](COC[C@H](O)CN2S(=O)(=O)c2ccccc2)O1)NCCN1CCCC1	0	x	x	-13	x	-12
CCCCC1CCC(C(=O)N(CC(C)C)c2c(N)n(CCCC)c(=O)[nH]c2=O)CC1 (configuration not stated)	-18	0	52	9	74*	0
Cc1ccc(S(=O)(=O)N(C)C[C@H]2Oc3ccc(NC(=O)Nc4ccc5c(c4)OCO5)cc3CC(=O)N([C@@H](C)CO)C[C@@H]2C)cc1	-9	x	x	-4	x	5
CC(=O)Nc1ccc(NC(=O)COC(=O)C2(c3ccc(Cl)cc3)CCCC2)cc1	18	1	17	11	0	x
C[C@@H]1CN([C@H](C)CO)S(=O)(=O)c2ccc(C#CC3CCCC3)cc2O[C@@H]1CN(C)C(=O)Nc1cc(F)ccc1F	12	x	x	70*	x	44
C[C@H]1CCCCO[C@H](CN(C)S(=O)(=O)c2ccc(Cl)cc2)[C@@H](C)CN([C@@H](C)CO)C(=O)c2cc(NS(=O)(=O)c3ccc(F)cc3)ccc2O1	16	x	x	86*	x	14
C[C@@H]1CCCCO[C@@H](CN(C)Cc2ccc(Cl)c(Cl)c2)[C@H](C)CN([C@H](C)CO)C(=O)c2cc(NC(=O)NC3CCCCC3)ccc2O1	4	x	x	65*	x	-13
C#CCN(C[C@@H]1[C@@H](OC(=O)NCC2CCCCC2)[C@@H](OC(=O)NCC2CCCCC2)CN(C(=O)OC(C)C)N1C(=O)OC(C)C)S(=O)(=O)c1ccc(C)cc1	-1	-14	45	72*	x	11
C[C@@H]1CN([C@H](C)CO)C(=O)c2cc(NS(=O)(=O)c3ccc(Cl)cc3)ccc2O[C@@H](C)CCCCO[C@@H]1CN(C)C(=O)C1CCCCC1	8	x	x	64*	x	5
Cc1ccn2c(NCc3ccccc3)c(-c3cccc(SC4CCCCC4)c3)nc2c1	7	-1	-17	12	0	25
NC1(C(=O)O)CSSC1	-9	1	11	x	65*	14
C/C(=N/NC(=O)c1cc(C2CC2)[nH]n1)c1cccs1	x	60*	49	53	50	x
SMILES	LGR2 inh	LMP1 NFkB inh	Shn3 inh set2	PAX8 reporter	TRPM1 prom inh	EWS-Fli inh
Oc1ccccc1CNc1ccc2c(c1)OCCO2	-15	8	-7	-30	-24	-50
O=C(C[C@@H]1C[C@H]2c3cc(NC(=O)Nc4ccc(C(F)(F)F)cc4)ccc3O[C@H]2[C@H](CO)O1)NCc1ccc2c(c1)OCO2	30	x	x	52	x	4
C[C@H](CO)N1C[C@H](C)[C@@H](CN(C)C(=O)c2ccc3c(c2)OCO3)Oc2cc(C#Cc3ccccc3F)ccc2S1(=O)=O	17	x	x	79*	x	25
Cc1ccc(NC(=O)c2ccc(Cl)c(N3C(=O)C=CC3=O)c2)cc1	x	7	92*	x	38	x
COc1cc(-c2noc(C)c2C#Cc2ccccn2)cc(OC)c1OC	-7	5	10	29	21	54*
CC[C@]12c3[nH]c4ccc(Cl)cc4c3CCN1C(=O)[C@@H](CC(=O)NC/C=C(\C)CCC=C(C)C)C[C@@H]2C(=O)N1CCN(C(=O)C2CC2)CC1	2	2	43	75*	39	8
C[C@@H]1CN([C@@H](C)CO)C(=O)c2cc(NC(=O)Nc3ccc(F)cc3)ccc2O[C@@H]1CN(C)C(=O)Nc1cccc2ccccc12	2	x	x	75*	x	16
CCSc1nc2ccccc2n1CC(N)=O	x	-11	-1	x	1	x
O=C(c1ccccc1)N1Cc2ccccc2C[C@]2(N=C(c3ccc(OCCCO)cc3)O[C@@H]2c2ccccc2)C1=O	x	x	x	68*	x	-4
C[C@H](CO)N1C[C@H](C)[C@@H](CN(C)S(=O)(=O)c2ccc(C(F)(F)F)cc2)OCc2ccccc2-c2c(n(C)c3ccccc23)C1=O	26	x	x	37	x	20
O=C(N/N=C/c1ccc([N+](=O)[O-])s1)c1ccccc1Br	-1	8	41	x	90*	48
CCCCCCN(C(=O)CCCCCN1C(=O)NC(c2ccc(-c3ccccc3)cc2)C(C(=O)OCc2ccccc2)=C1C)C(C(=O)NCCCC)c1ccc(-c2ccccc2)cc1 (configuration not stated)	-3	x	x	-5	x	-13
CCc1cc2c(Sc3nc4ccccc4s3)ncnc2s1	-3	43*	54	x	16	x
COc1cccc(C2=CC(=O)C[C@H](c3ccc4c(c3)OCO4)C2)c1	x	48*	1	x	4	x
CCC(=O)Nc1cc2nn(-c3ccc(C)cc3)nc2cc1C	40	63*	50	-118	60	77*
O=C1N[C@@H](Cc2ccccc2)COCc2cn(nn2)CC[C@H]1Cc1ccccc1	12	x	x	1	x	-3
